Data on 14 compounds can be found in PubChem BioAssay.

Structures are written as SMILES. Calls of active or inactive are those of the source.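 How the source made its calls, unless noted: active means NADPH fluorescence slope more negative than the mean of all samples by about 3 SD, 99.7% confidence; inactive means the rest.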

Experiment [1] is described as follows: inhibitors of TNFa-induced NFkB p65 translocation, primary screen, imaging, HUVEC, MLSMR starter and 10KST1 sets (AID 438;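 active means inhibition above 20% together with a positive visual image hit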;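 further: compound added about 3h40 before a 20 min TNFalpha stimulation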;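 on inhibition: signal is the nuclear over cytoplasmic p65 intensity ratio per well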). As to conditions: HUVEC TNFa-induced p65 nuclear translocation; cell count: measured here: nuclei count (cytotoxicity indicator), at 2.08 µM; inhibition: at 2 µM, stronger effect = higher value, 0% TNFa-plus-vehicle, 100% no-TNFa wells.
Experiment [2] in a line: reduction of polyQ htt aggregates in cells – imaging, exon1htt(103Q)mCFP cells, high-content imaging, primary screen (AID 483;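 active means visual image review flags a hit and inhibition of aggregation exceeds 20%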;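 further: compound exposure lasted 3 days before fixation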;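 on nuclei count: percent of the per-plate median nuclei count of sample wells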). As to conditions: exon1htt(103Q)mCFP cell line, aggregate imaging, at 2 µM; inhibition of aggregation: stronger effect = higher value; nuclei count: measured here: cell count, toxicity.
Experiment [3] in a line: endothelial E-selectin expression blockers – imaging, HUVEC, immunofluorescence, MLSMR starter and 10KST1 sets, primary screen (AID 487;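 active means visually confirmed hit in the image check and inhibition above 20%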;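 on inhibition: signal is fraction of cell area covered by stained E-selectin grains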;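 on nuclei count: 100% = median nuclei count of all wells on the same plate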). As to conditions: HUVEC TNFalpha-induced E-selectin immunofluorescence imaging, at 2 µM; inhibition: stronger effect = higher value; nuclei count: measured here: cell number, toxicity.
Experiment [4] addresses Voltage-gated potassium channel subunit beta-2 (Rattus norvegicus) (UniProt P62483). The experiment in a line: inhibitors of rat Kvbeta2 reductase activity – biochemical, NADPH fluorescence, primary screen (AID 622;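 active means fluorescence slope higher than the sample average by over 3 SD, cut at about -0.22 in these data, passing the limit was not always enough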;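 further: slope of raw intensity against log time taken from 70 to 1610 s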). As to conditions: recombinant KvBeta, 4-cyanobenzaldehyde reduction, at 10 µM, stronger effect = higher value.
For experiment [5] the target is unchanged. In words: enhancers of rat Kvbeta2 NADPH turnover – biochemical, NADPH fluorescence, primary screen (AID 623).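 Further: fluorescence intensity change per second fitted from 20 to 320 s.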 As to conditions: Recombinant KvBeta, NADPH fluorescence decrease slope, 10 min; at 10 µM; stronger effect = lower value.
Experiment [6] concerns the target Alpha-2C adrenergic receptor (Homo sapiens) (UniProt P18825). The experiment in a line: compounds altering alpha2C-coupled GIRK flux – cell-based, HEK293 alpha2C/GIRK1/2, thallium flux, primary screen (AID 624;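 active means fluorescence slope after compound addition differing from the mean of all screened samples at 99.7% confidence, in either direction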;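 further: slope of fluorescence ratio to pre-addition baseline per second over 15 to 24 s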). As to conditions: thallium flux BTC fluorescence, at 10 µM, actives lie on both sides.
Experiment [7] can be described thus: blockers of RIG-like receptor reporter activation – cell-based, Sendai virus stimulus, luciferase, 10K MLSCN set, TLR/RLR signaling modifier project, primary screen (AID 602276;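 active means inhibition at or above 50% at 10 µM; inactive means inhibition below 50%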;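 further: firefly luciferase from ISG56 promoter only with Renilla not read in this screen; 0% = Sendai virus plus DMSO and 100% = medium plus DMSO without virus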). As to conditions: HEK293 RL24 IRF3 luciferase reporter, at 10 µM, stronger effect = higher value. On the technique in general: In a reporter assay the amount or activity of a reporter protein is the signal.

The nature of experiment [8]: TLR3 IRF3 reporter activation blockers – cell-based, poly I:C stimulus, luciferase, 10K MLSCN set, primary screen (AID 602277;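 active means inhibition of the reporter signal at or above 50%; inactive means inhibition below 50%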). As to conditions: HEK293-TLR3 RL24 IRF3 luciferase reporter, at 10 µM, stronger effect = higher value.

Sequence of Alpha-2C adrenergic receptor (Homo sapiens) (P18825 whole entry, looked up): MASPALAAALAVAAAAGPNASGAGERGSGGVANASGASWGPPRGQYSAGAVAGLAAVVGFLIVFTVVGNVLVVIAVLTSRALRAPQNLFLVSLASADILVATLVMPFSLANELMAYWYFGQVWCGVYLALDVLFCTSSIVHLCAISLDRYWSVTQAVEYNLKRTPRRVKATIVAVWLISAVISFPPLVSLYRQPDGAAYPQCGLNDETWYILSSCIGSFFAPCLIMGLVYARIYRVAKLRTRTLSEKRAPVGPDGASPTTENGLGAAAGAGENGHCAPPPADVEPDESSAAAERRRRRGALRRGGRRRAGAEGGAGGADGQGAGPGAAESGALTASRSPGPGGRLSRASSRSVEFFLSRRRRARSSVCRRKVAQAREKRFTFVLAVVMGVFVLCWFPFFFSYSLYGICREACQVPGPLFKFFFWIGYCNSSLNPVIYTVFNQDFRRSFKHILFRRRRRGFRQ
Sequence of Voltage-gated potassium channel subunit beta-2 (Rattus norvegicus) (P62483 whole entry, looked up): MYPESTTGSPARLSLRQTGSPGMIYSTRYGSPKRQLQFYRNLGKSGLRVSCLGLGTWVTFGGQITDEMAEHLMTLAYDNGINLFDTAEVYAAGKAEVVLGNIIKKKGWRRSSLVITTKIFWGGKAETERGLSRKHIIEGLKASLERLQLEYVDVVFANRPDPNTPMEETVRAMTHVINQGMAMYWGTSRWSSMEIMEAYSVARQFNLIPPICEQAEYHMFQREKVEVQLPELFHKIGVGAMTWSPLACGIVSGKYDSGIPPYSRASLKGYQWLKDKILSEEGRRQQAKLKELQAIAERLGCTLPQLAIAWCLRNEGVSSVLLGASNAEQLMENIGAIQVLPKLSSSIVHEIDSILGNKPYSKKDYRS

By inhibition is commonly meant the change of the read-out against control, counted positive when it falls. As for `COc1ccc(S(=O)(=O)CCC(=O)O)cc1`, the cell count in experiment [1] came out at 756. For the same compound, the inhibition in experiment [1] is -2.2% (inactive); in experiment [3], -47.5% (inactive); in experiment [7] it was 17% (inactive); in experiment [8], 21.8% (inactive). The inhibition of aggregation in experiment [2] was 25.4% (inactive). Besides, the nuclei count came out at 126% in experiment [2] and 107% in experiment [3]. In experiment [4], the fluorescence slope is -0.603 (inactive). In experiment [5], the NADPH fluorescence slope was 1.2e-05 (inactive). For the same compound, in experiment [6], the slope was 0.00748 (inactive).
Consider `c1ccc(CNc2c3c(nc4ncnn24)CCCC3)nc1`, for which, in experiment [1], the cell count turned out to be 912. Moreover, the inhibition in experiment [1] is 2.1% (inactive); in experiment [3], -39.1% (inactive); in experiment [7] it was 15.7% (inactive); in experiment [8], 13.9% (inactive). The inhibition of aggregation in experiment [2] was -30.3% (inactive). Further, the nuclei count in experiment [2] is 102%; in experiment [3] it was 111%. Besides, the fluorescence slope in experiment [4] is -0.542 (inactive). Besides, the NADPH fluorescence slope in experiment [5] was -9.4e-06 (inactive). The slope in experiment [6] was 0.00501 (inactive).
Take `N#CC(C(=O)c1ccco1)c1ccccn1` (centres undefined): the cell count in experiment [1] came out at 699. Besides, the inhibition in experiment [1] is 2.8% (inactive); in experiment [3] it was 43.2% (inactive); in experiment [7], -8.81% (inactive); in experiment [8], -54% (inactive). Moreover, the inhibition of aggregation in experiment [2] is -5.3% (inactive). Besides, the nuclei count turned out to be 108% in experiment [2] and 94.7% in experiment [3]. For the same compound, the fluorescence slope in experiment [4] was -0.367 (inactive). Also, in experiment [5], the NADPH fluorescence slope is -2e-05 (inactive). The slope in experiment [6] is 0.00116 (inactive).
In the case of `Cc1ccc(NC(=O)CSc2nnc(Cc3cccn3C)n2-c2ccc(F)cc2)cc1`, in experiment [1], the cell count was found to be 562. For the same compound, the inhibition in experiment [1] was 12.9% (inactive); in experiment [3] it was -118% (inactive); in experiment [7], 8.62% (inactive); in experiment [8] it was 23.7% (inactive). The inhibition of aggregation in experiment [2] is -6.4% (inactive). Moreover, the nuclei count was 98.7% in experiment [2] and 91.3% in experiment [3]. In experiment [4], the fluorescence slope was -0.586 (inactive). Also, the NADPH fluorescence slope in experiment [5] is -2.1e-06 (inactive). The slope in experiment [6] is 0.00658 (inactive).
On to `CC(=O)OC(C(=O)NC1CCCCC1)c1ccncc1` (centres undefined), for which the cell count in experiment [1] was found to be 614. Besides, the inhibition was -8.1% (inactive) in experiment [1], -147% (inactive) in experiment [3], 8.21% (inactive) in experiment [7] and 13.3% (inactive) in experiment [8]. In experiment [2], the inhibition of aggregation was -3.6% (inactive). The results for the nuclei count in experiment [2] and in experiment [3] were 105% and 107%, respectively. In addition, in experiment [4], the fluorescence slope is -0.498 (inactive). For the same compound, in experiment [5], the NADPH fluorescence slope was -3e-05 (inactive). In addition, the slope in experiment [6] is 0.00464 (inactive).
Regarding `CSc1c(C#N)c(N)c(C#N)c2c1COC(C)(C)C2`, in experiment [1], the cell count is 723. Moreover, the inhibition was -2.6% (inactive) in experiment [1], -34% (inactive) in experiment [3], 17.3% (inactive) in experiment [7] and 25.5% (inactive) in experiment [8]. Also, the inhibition of aggregation in experiment [2] is -6.1% (inactive). Further, the nuclei count in experiment [2] is 83%; in experiment [3] it was 103%. Besides, the fluorescence slope in experiment [4] is -0.501 (inactive). The NADPH fluorescence slope in experiment [5] is -4.2e-05 (inactive). Moreover, in experiment [6], the slope was 0.00561 (inactive).
Take `Nc1nc(N2CCCCC2)nc(N(c2ccccc2)c2ccccc2)n1`: the cell count in experiment [1] was found to be 710. The inhibition in experiment [1] is -2.9% (inactive); in experiment [3], -33% (inactive); in experiment [7], 10.2% (inactive); in experiment [8], 34.4% (inactive). In addition, in experiment [2], the inhibition of aggregation is 23.2% (inactive). Further, the figures for the nuclei count in experiment [2] and in experiment [3] were 88% and 91.6%, respectively. For the same compound, the fluorescence slope in experiment [4] was -0.544 (inactive). For the same compound, in experiment [5], the NADPH fluorescence slope is -5.4e-05 (inactive). For the same compound, the slope in experiment [6] is 0.00708 (inactive).
For the compound `Cc1nc(N)[nH]c(=O)c1CCC(=O)OCC(C)C`, the cell count in experiment [1] turned out to be 587. In addition, the inhibition was -22.7% (inactive) in experiment [1], -61.2% (inactive) in experiment [3], 6.72% (inactive) in experiment [7] and 32.1% (inactive) in experiment [8]. For the same compound, the inhibition of aggregation in experiment [2] is 5.9% (inactive). The nuclei count came out at 80% in experiment [2] and 97% in experiment [3]. The fluorescence slope in experiment [4] is -0.507 (inactive). Moreover, in experiment [5], the NADPH fluorescence slope is -4.8e-06 (inactive). The slope in experiment [6] was 0.00627 (inactive).
In the case of `CSc1nc(=NC(C)=O)ss1`, the cell count in experiment [1] was 723. In addition, the inhibition in experiment [1] was -18.1% (inactive); in experiment [3], 22.2% (inactive); in experiment [7] it was 4% (inactive); in experiment [8] it was 8.14% (inactive). Moreover, the inhibition of aggregation in experiment [2] was -0.1% (inactive). For the same compound, the nuclei count came out at 106% in experiment [2] and 110% in experiment [3]. Also, in experiment [4], the fluorescence slope is -0.528 (inactive). The NADPH fluorescence slope in experiment [5] is -5.6e-05 (inactive). Also, the slope in experiment [6] is 0.00608 (inactive).
For the compound `Cc1onc(-c2c(Cl)cccc2Cl)c1C(N)=O`, the cell count in experiment [1] came to 406. The inhibition was 6.3% (inactive) in experiment [1], -52% (inactive) in experiment [3], -11.6% (inactive) in experiment [7] and 7.29% (inactive) in experiment [8]. The inhibition of aggregation in experiment [2] was -2.8% (inactive). The nuclei count in experiment [2] is 98.3%; in experiment [3], 98.7%. The fluorescence slope in experiment [4] is -0.5 (inactive). In addition, the NADPH fluorescence slope in experiment [5] was 2.7e-05 (inactive). In addition, the slope in experiment [6] is 0.00603 (inactive).
For `COc1ccc(S(=O)(=O)N2CCOCC2)cc1C(=O)Nc1cc(C)on1`, the cell count in experiment [1] came out at 225. Besides, the inhibition in experiment [1] was 1.1% (inactive); in experiment [3] it was 38.6% (inactive); in experiment [7], -8.66% (inactive); in experiment [8], 12.5% (inactive). In addition, the inhibition of aggregation in experiment [2] is -3.3% (inactive). Besides, the nuclei count was determined as 96.6% in experiment [2] and 76.9% in experiment [3]. Besides, in experiment [4], the fluorescence slope is -0.436 (inactive). The NADPH fluorescence slope in experiment [5] is -3.9e-05 (inactive). The slope in experiment [6] was 0.00355 (inactive).
Consider `O=C(NCCN1C(=O)C2C3C=CC(C3)C2C1=O)N1CCCCC1` (centres undefined), for which the cell count in experiment [1] worked out at 584. The inhibition is -7.6% (inactive) in experiment [1], 3.5% (inactive) in experiment [3], -6.07% (inactive) in experiment [7] and 20.6% (inactive) in experiment [8]. In addition, in experiment [2], the inhibition of aggregation was 0.9% (inactive). Further, the nuclei count in experiment [2] stood at 104%; in experiment [3], 99.5%. Also, the fluorescence slope in experiment [4] was -0.604 (inactive). For the same compound, the NADPH fluorescence slope in experiment [5] was -3.7e-05 (inactive). The slope in experiment [6] is 0.00723 (inactive).
As for `CCS(=O)(=O)NCCc1cc2c(OC)ccc(OC)c2[nH]c1=O`, the cell count in experiment [1] was 349. For the same compound, the inhibition was -15.2% (inactive) in experiment [1], 38.9% (inactive) in experiment [3], 16.6% (inactive) in experiment [7] and 26.4% (inactive) in experiment [8]. Further, the inhibition of aggregation in experiment [2] was 12.1% (inactive). The nuclei count turned out to be 83.7% in experiment [2] and 95.1% in experiment [3]. In addition, the fluorescence slope in experiment [4] is -0.488 (inactive). In addition, the NADPH fluorescence slope in experiment [5] was -3.1e-05 (inactive). Also, the slope in experiment [6] was 0.00489 (inactive).
Regarding `CCC1SC2=NC(C)=C(C(=O)OC)C(c3ccc(C)cc3)N2C1=O` (centres undefined), the cell count in experiment [1] worked out at 562. Moreover, the inhibition in experiment [1] was -11.1% (inactive); in experiment [3], -57.6% (inactive); in experiment [7], -10.4% (inactive); in experiment [8], -17.2% (inactive). Further, in experiment [2], the inhibition of aggregation was -9.6% (inactive). Moreover, the nuclei count in experiment [2] was found to be 111%; in experiment [3], 103%. Further, the fluorescence slope in experiment [4] is -0.591 (inactive). In addition, in experiment [5], the NADPH fluorescence slope is -6.5e-05 (inactive). In addition, the slope in experiment [6] was 0.0061 (inactive).
